Measured values from PubChem BioAssay (NCATS).
Records with an inconclusive call do not appear. Values without a mark were called inactive. Activity calls are given as the source filed them. The call rests on the fitted dose curve; in most records, active means well fitted cell-killing curve with a large enough effect; inconclusive means small, poorly fitted or top-dose-only effect, or effect the other way; inactive means no such curve, though single readings can be large or run the other way.

What was measured:
[1] = Viability qHTS for spleen associated tyrosine kinase inhibitor (SYKi) naive MV4-11 cells (AID 1963823); further: nearly all actives have a fitted effect of over 40% in size
Method in brief: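 SYK inhibitor-naive MV4-11 cells, 500 per well, exposed to compounds for 72 hr at 37 C, 5% CO2. Viability read as CellTiter-Glo luminescence after 10 min at room temperature.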

[2] = Viability qHTS for spleen associated tyrosine kinase inhibitor (SYKi) drug resistant MV4-11 cells (AID 1963824); further: nearly all actives have a fitted effect of over 35% in size
Method in brief: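 SYK inhibitor-resistant MV4-11 AML cells, 500 per well, added to predispensed compounds and incubated 72 hr at 37 C, 5% CO2. Viability measured by CellTiter-Glo luminescence after 10 min at room temperature.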
Potency means the concentration at half of the fitted maximal effect.

| Compound | Potency [1] | Potency [2] | viability (% of control) [1] | viability, % of control [2] |
| --- | --- | --- | --- | --- |
| O=C(Nc1cccc(Nc2cc(Nc3cccc(C(F)(F)F)c3)ncn2)c1)C1CC1 | 0.164 µM (active) | 0.259 µM (active) |  |  |
| CCCc1c(C(C)C)nc(C(C)C)c([C@@H](C)O)c1-c1ccc(F)cc1O | 9.2 µM (active) | 8.2 µM (active) |  |  |
| C=C1[C@@H]2[C@H]3OC(=O)C(=C)[C@@H]3CC[C@@](C)(O)[C@@H]2C[C@@H]1O[C@@H]1O[C@H](CO)[C@@H](O)[C@H](O)[C@H]1O | inactive | inactive |  |  |
| O=c1[nH]sc2cc(Cl)ccc12 | inactive | inactive |  |  |
| CC12CCC(OC3OC(CO)C(O)C(OC4OC(CO)C(O)C(O)C4O)C3O)CC1CCC1C2CCC2(C)/C(=C3/COC(=O)C3)CCC12O (stereo not drawn) | inactive | inactive |  |  |
| Cc1ccc(C)c(NS(=O)(=O)c2cc(C(=O)Nc3ccccc3-c3ccccc3)ccc2C)c1 | 23.1 µM (active) | 16.4 µM (active) |  |  |
| Cc1noc(C)c1-c1cc(O)cc(C(O)c2ccccc2)c1 (stereo not drawn) | 1.46 µM (active) | 1.46 µM (active) |  |  |
| COc1cc2c(NC3CCN(C(C)C)CC3)nc(N3CCC(F)(F)CC3)nc2cc1OCCCN1CCCC1 | 5.17 µM (active) | 2.91 µM (active) |  |  |
| C=C1CC[C@]2(C(=O)O[C@@H]3O[C@H](CO)[C@@H](O)[C@H](O)[C@H]3O)CC[C@]3(C)C(=CCC4[C@@]5(C)C[C@H](O)[C@@H](O[C@@H]6O[C@H](C(=O)O)[C@@H](O)[C@H](O)[C@H]6O)[C@](C)(C=O)C5CC[C@]43C)C2C1 (stereo partly drawn) |  |  | 68.2% [at 9.25 µM] | 87.9% [at 9.25 µM] |
